# In the library only some 16% were active in any assay of this set; here they are far more common.
# uPA surface inh = qHTS for Inhibitors of Cell Surface uPA Generation | cell surface uPA generation assay, qHTS | Potency, µM (series often up to 38.3 µM), for inactives: at the highest dose activity change, negative = inhibition, usual class: inhibitors | 330,000 tested, 0.31% active; active = well fitted inhibition curve with a large enough effect; inconclusive = small, poorly fitted or top-dose-only effect; inactive = no such curve, though single readings can be large or run the other way; tested in mouse RAW 264.7 cells; note: potency is the fitted concentration of half-maximal effect; % is set by controls: 0 for no effect and ±100 for the full control effect; nearly all actives have a fitted effect of over 55% in size
# DT40 TDP1 CPT = qHTS for Inhibitors of human tyrosyl-DNA phosphodiesterase 1 (TDP1): qHTS in cells in presence of CPT; chicken DT40 Tdp1-/-;hTDP1 cells + 20 nM CPT, ATP luminescence, 48 h; Potency, µM (highest dose often 46.2 µM), for inactives: at the top dose activity change, negative = growth inhibition, hits mostly inhibitors; 420,000 tested, 12% active; AID 686979, 2013; note: potency is the fitted concentration of half-maximal effect; % is set by controls: 0 for no effect and ±100 for the full control effect; nearly all actives have a fitted effect of over 55% in size
#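 Cell growth measured by CellTiter-Glo luminescence after a minimum 48 h, 37 C compound exposure with 20 nM CPT in Tdp1-knockout DT40 cells stably expressing hTDP1, seeded 400/well; qHTS titration format.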
# TDP1 inh = qHTS Assay for Inhibitors of Tyrosyl-DNA Phosphodiesterase (TDP1). Tyrosyl-DNA phosphodiesterase 1 (Homo sapiens), Q9NUW8. recombinant TDP1, AlphaScreen DNA substrate cleavage. Potency, µM (titrated, usually from 130 µM), without a hit: at the top dose activity change, negative = inhibition, hits mostly inhibitors. 350,000 tested, 0.28% active; note: potency is the fitted concentration of half-maximal effect; % is set by controls: 0 for no effect and ±100 for the full control effect; nearly all actives have a fitted effect of over 40% in size
# Target sequence (Q9NUW8 whole entry, looked up): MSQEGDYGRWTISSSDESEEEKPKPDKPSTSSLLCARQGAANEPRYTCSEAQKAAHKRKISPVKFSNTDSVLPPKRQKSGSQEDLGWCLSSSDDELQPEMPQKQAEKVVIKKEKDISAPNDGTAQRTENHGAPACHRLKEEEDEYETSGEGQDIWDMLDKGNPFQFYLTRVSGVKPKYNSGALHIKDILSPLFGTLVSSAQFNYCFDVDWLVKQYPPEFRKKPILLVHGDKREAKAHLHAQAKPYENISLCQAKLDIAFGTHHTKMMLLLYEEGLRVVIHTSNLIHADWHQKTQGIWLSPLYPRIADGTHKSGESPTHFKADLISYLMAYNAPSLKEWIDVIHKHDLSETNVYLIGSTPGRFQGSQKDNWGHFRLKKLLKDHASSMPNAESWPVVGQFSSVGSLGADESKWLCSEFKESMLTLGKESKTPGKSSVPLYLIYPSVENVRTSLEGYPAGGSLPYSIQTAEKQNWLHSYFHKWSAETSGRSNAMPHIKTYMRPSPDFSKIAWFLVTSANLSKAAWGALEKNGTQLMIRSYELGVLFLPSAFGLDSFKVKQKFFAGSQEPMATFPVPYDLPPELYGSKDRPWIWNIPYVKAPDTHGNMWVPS
#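 Recombinant human Tdp1 (E. coli-expressed, 1 nM final) preincubated with compounds 15 min at room temperature, then 5'-biotin/3'-phosphotyrosine-FITC DNA substrate (15 nM final) added for 5 min. AlphaScreen beads (10 ug/ml final) added 10 min; cleavage lowers signal.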
# miR-21 reporter = qHTS Assay for Modulators of miRNAs and/orActivators of miR-21; AID 2288, 2010; HeLa miR-21 FLuc reporter, luciferase, 48 h; Potency, µM (titrated, usually from 38.3 µM), for inactives: top-dose activity change, positive = activation, most hits filed as activators; 340,000 tested, under 10 active;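 note: % of control where 0% means no effect; miR-21 action dims this reporter so a rising signal means less miR-21 action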
#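 Luminescence from a firefly luciferase reporter carrying a miR-21 binding site downstream, stably expressed under a CMV promoter in HeLa cells that make miR-21 endogenously, reports miRNA modulation after 48 h compound exposure up to approximately 40uM final.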
# DT40 TDP1 no CPT = qHTS for Inhibitors of human tyrosyl-DNA phosphodiesterase 1 (TDP1): qHTS in cells in absence of CPT | DT40 Tdp1-/- hTDP1 cells, no CPT, ATP luminescence, 48 h | Potency, µM (top dose mostly 46.2 µM), for the others: top-dose activity change, negative = growth inhibition, actives largely listed as inhibitors | 420,000 tested, 15% active | AID 686978, 2013; note: potency is the fitted concentration of half-maximal effect; % is set by controls: 0 for no effect and ±100 for the full control effect; nearly all actives have a fitted effect of over 55% in size
#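 Cells were dispensed at 400 per well, compounds added by pin tool, plates incubated ≥48 hr at 37 °C, then CellTiter-Glo added for 30 min at room temperature before luminescence reading. Line: DT40 Tdp1-/- complemented with hTDP1; camptothecin omitted.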
# The depositor's hits bear a star; ? = inconclusive; . = no result given; ! = a repeat was not active; [ ] = dose if it differs, or a comment. Unless noted, calls come from the whole dose curve; as a rule, active = well fitted curve in the direction sought with a large enough effect; inconclusive = small, poorly fitted or top-dose-only effect, or another doubt; inactive = no such curve, though single readings can be large; an effect the other way counts as inactive or inconclusive.
SMILES,uPA surface inh,DT40 TDP1 CPT,TDP1 inh,miR-21 reporter,DT40 TDP1 no CPT
CC(=O)c1ccc(N2CCN(c3ccc4cc(S(=O)(=O)N5CCC(C)CC5)ccc4n3)CC2)cc1,-2%,?,6%,-8%,7.3µM*!
Cc1cnc(SCc2ccccn2)nc1C1CCCN(C(=O)c2ccc3[nH]c(C)c(C)c3c2)C1 (stereo unspecified),.,-1%[9.04 µM],.,.,?
CCOC(=O)c1c(C)[nH]c(C(=O)OCC(=O)NCCc2ccc(OCC)c(OCC)c2)c1C,14%,6.5µM*,.,.,5.2µM*
Cc1[nH]c(=O)[nH]c(=O)c1S(=O)(=O)N(CC(C)C)CC(C)C,6%,-11%,-5%,-2%,-12%
CCOC(=O)N1CCC(N2Cc3cccc(C(=O)NCc4ccc5c(c4)OCO5)c3C2=O)CC1,2%,?,50µM*,2%,?
COc1ccc(N(Cc2cc3cccc(C)c3[nH]c2=O)C(=O)c2cccc(Cl)c2)cc1,.,10µM*,2%,27%,8.2µM*
O=C(Nc1ccc(O)cc1)N1CCOCC1,-25%,-16%,.,-12%,2%
CCOC(=O)CSc1nc2sc3c(c2c(=O)n1Cc1ccccc1)CC(C(C)C)OC3 (stereo unspecified),.,.,.,0%,.
Cc1nc(Nc2ccc(Cl)cc2)cc(-c2ccccc2)n1,.,23µM*,-3%,-20%,-103%
COc1ccc([C@@H]2CC(=O)c3c(O)cc(O[C@@H]4O[C@H](CO[C@@H]5O[C@@H](C)[C@H](O)[C@@H](O)[C@H]5O)[C@@H](O)[C@H](O)[C@H]4O)cc3O2)cc1O,3%,?,.,-1%,-2%
CCOCCn1c(CN2CCN(c3cccc(Cl)c3)CC2)nc2c1c(=O)n(C)c(=O)n2C,-22%,7.3µM*,0%,15%,5.2µM*
Cc1ccc(SC[C@H](Cc2ccccc2)N2CCN(CC(C)C)CCC2=O)cc1,-10%,?,2%,-10%,18µM*
Cc1cc(C)cc(Nc2cc(C)nc3nc(-c4ccco4)nn23)c1,.,16µM*,6%,30%,9.2µM*
O=C(NC1=NCCS1)c1cc(-c2cccs2)nc2ccccc12,1%,-5%,.,-2%,-29%
Fc1cccc(Nc2nc3ccccc3n3nnnc23)c1,-12%,?,6%,-23%,?
COc1cc2c(cc1OC)C(C)N(C(=O)Nc1ccc(F)cc1)CC2 (stereo unspecified),?,13µM*,.,19%,7.3µM*
COc1ccc2nc3cc([N+](=O)[O-])ccc3c(NNc3ccc([N+](=O)[O-])cc3)c2c1,-6%,10µM*,.,.,9.2µM*
Cc1c2cnn(-c3ccccc3)c(=O)c2c(C)n1CCCC(=O)Nc1ccc(F)cc1F,.,?,5%,11%,16µM*
Clc1ccc(-c2nnc(SCc3nc4ccccc4[nH]3)o2)c(Cl)c1,-3%,?,3%,-24%,9.2µM*
CCOCCCNC(=O)C1CCCN(c2ncnc3onc(C)c23)C1 (stereo unspecified),.,16µM*,1%,4%,21µM*
Cc1cc(C(=O)N2CCC(C)CC2)on1,3%,19%,-1%,-4%,23%
CCOc1ccc(-c2nnc(SCC(=O)NCc3ccccc3)nc2-c2ccc(OCC)c(OC)c2)cc1OC,.,?,1%,?,?
CCCNC(=S)Nc1ccc(Oc2ccccc2)cc1,.,?,2%,2%,16µM*
O=C(NCC(=O)N(c1ccc(F)cc1)C(C(=O)NC1CCCC1)c1ccncc1)c1ccco1 (stereo unspecified),1%,1%,9%[0.0935 µM],-4%,0%
Nc1ncn(C2CC(O)C(CO)O2)c(=O)n1 (stereo unspecified),.,.,4%,.,.
SMILES,uPA surface inh,DT40 TDP1 CPT,TDP1 inh,miR-21 reporter,DT40 TDP1 no CPT
CCN(c1ccccc1)S(=O)(=O)c1ccc(Cl)c(NC(=O)CN(C)C2CCN(C)CC2)c1,-7%,?,.,-10%,16µM*
COCCCNC(=O)CSc1nc2c(sc3ccccc32)c(=O)n1CCc1ccc(OC)c(OC)c1,.,?,4%,0%,5.2µM*
CSc1ncnc2c1cnn2-c1ccc(C)cc1C,1%,-28%,5%,-35%,?
CCOC(=O)N1CCC(N2Cc3cccc(C(=O)Nc4cc(F)ccc4F)c3C2=O)CC1,14%,?,-1%,3%,?
CCCN1CCN(CCCNC(=O)c2ccc3c(=O)n(CCc4ccccc4)c(=O)[nH]c3c2)CC1,1%,?,-2%,5%,?
O=C(N/N=C/c1ccc(F)cc1)c1sccc1OCc1ccc(F)cc1,-13%,16µM*,7%,10%,18µM*
CCC(C)[C@H]1CN=C(N)N1CCCc1cc(OC)c(OC)c(OC)c1 (stereo partly specified),2%,-10%,5%,-3%,-19%
O=C(N/N=C\c1cccnc1)c1cc(-c2ccc(Cl)s2)[nH]n1,-29%,-3%,-13%,-2%,?
O=[N+]([O-])c1cc(-c2ccccc2)cc([N+](=O)[O-])c1O,1%,?,.,.,18µM*
COc1ccc(/C=N/NC(=O)c2ccn[nH]2)cc1COc1ccc(Cl)cc1,7%,?,5%,-28%,?
CN(Cc1ccco1)c1cc(-c2cccc(C#N)c2)ncn1,.,-2%,.,.,-16%
CCN(CC)S(=O)(=O)c1cccc(C(=O)Nc2ccccc2C(=O)Nc2ccc(OC)cc2)c1,.,10µM*,3%,2%,10µM*
Cc1cccc(NC(=O)c2cccc(N3C(=O)C4C5CCC(C5)C4C3=O)c2)c1C (stereo unspecified),.,-12%,0%,-9%,-16%
CCC(=O)N(c1nnc(SC(C)C(=O)Nc2ccc(N3CCOCC3)cc2)s1)C1CC1 (stereo unspecified),.,-4%,.,.,-21%
O=C(/C=C/c1ccc(Cl)cc1)NC(=S)Nc1ccc(CN2CCOCC2)cc1,-15%,?,-1%,-2%,23µM*
COc1ccc(Cl)cc1NC(=O)CCCS(=O)(=O)c1nc(-c2ccc(OC)c(OC)c2)cc(C(F)(F)F)n1,.,1.5µM*,3%,?,2.1µM*
Cc1ccc(Cc2c(-c3ccc(Cl)cc3)nc3c(C)cc(Br)cn23)cc1,.,23µM*,.,.,16µM*
COc1cccc(-c2noc(CCC(=O)NCCc3ccccc3)n2)c1,9%,-14%,.,-21%,-13%
Clc1nc(NCc2ccco2)c2[nH]cnc2n1,.,-3%,3%,.,?
Cc1ccc(-c2cn3ccc(C)cc3n2)cc1,.,?,4%[12.3 µM],?,?
N#Cc1c(NC(=O)c2ccc(Cn3cc(Br)cn3)o2)sc2c1CCCCCC2,.,-4%,0%,13%,-12%
COc1ccccc1/C=C/c1ccc2ccccc2n1,.,?,.,.,16µM*
CCCCOC(=O)c1ccc(NC(=O)c2ocnc2C)cc1,.,-17%,5%,-29%,-16%
